Measurements as given in article PMC5540273 (PLoS ONE, 2017).
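Also: kd values determined as follow-up on hits from a single-replicate KINOMEscan panel screen.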

These compounds were tested on DDR1.
With `Cc1cccc(-c2nc(-c3ccc(S(C)(=O)=O)cc3)sc2-c2ccnc(NCCc3ccccc3)c2)c1` the Kd was 230 nM. Compound `Cl.O=C(Nc1cccc(-c2nn3ncccc3c2-c2ccnc(Nc3cccnc3)n2)c1)c1c(F)cccc1F` [GSK312879] has a Kd of 140 nM. In the case of `Cc1ccc(NC(=O)Nc2cccc(Cl)c2)cc1-c1ccc(C(=O)Nc2ccncc2)cc1` [GSK1398468], the Kd is reported as 76 nM. In the case of `CC(=O)Nc1nc2cnc(Nc3cc(NC(=O)c4cccc(CCC#N)c4)ccc3C)nc2s1`, the Kd is reported as greater than 10000 nM. Work on `COC(=O)c1c(-c2ccccc2)c2cc(OC)ccc2c(=O)n1Cc1ccccc1` yielded a Kd of 280 nM. `COC(=O)c1c(-c2ccccc2)c2cc(C(=O)O)ccc2c(=O)n1Cc1ccccc1` gave a Kd of 160 nM. Compound `O=C(Nc1ccccc1)Nc1cccc(Oc2ccc3nccn3n2)c1` has a Kd of 24 nM. `Cc1ccc(NC(=O)Nc2cc(C(C)(C)C)nn2-c2ccccc2)cc1` [GSK1014915] was tested, and the Kd was 1300 nM.
